The campaign covered roughly 320,000 compounds. About 2,100 (0.66%) were called active. Another 53% or so got no clear call; they are omitted. Calls follow the shape of the dose curve; as a rule, active = well fitted inhibition curve with a large enough effect in the signal ratio, with a control signal flat (not every such curve was filed as active); inconclusive = small, poorly fitted or top-dose-only effect, or effect the other way, or a change in a side signal; inactive = flat fitted curve, though single readings scatter; the % refers to the signal ratio. The entries come from a sample that favours actives as a whole.
experiment: qHTS Assay for Lipid Storage Modulators in Drosophila S3 Cells; conditions: BODIPY lipid droplet fluorescence, 18-24 h, cells fed with added oleic acid; cell number change: measured here: cell count max response; series mostly up to 46.1 µM; lipid storage change, negative = inhibition: at the top concentration;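 as to cell number change: cells counted by Cell Tracker Red CMTPX staining in the red channel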; as to lipid storage change, negative = inhibition: % is scaled to controls: 0 for no effect and ±100 for the full control effect
In short: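 Drosophila S3 cells loaded with oleic acid (400 uM, as added) and compounds at several concentrations; lipid droplets imaged by 488-nm laser-scanning cytometry, 500–530 nm intensity and object ratio to cell channel. Percent activity normalized to 20 uM Triacsin C.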
Potency is read from the fitted curve at half-maximal effect.

Row | SMILES | lipid storage change, negative = inhibition | cell number change [%] | outcome | Potency
1 | O=C(COC(=O)c1ccc(S(=O)(=O)NCc2ccco2)cc1)NCC1CCCCC1 |  | -12.1 |  | 25.9 µM (active)
2 | Cc1ccc(NC(=O)c2ccc(S(=O)(=O)N3CCC(C)CC3)cc2)cc1 |  | 29.6 | inactive | 
3 | COc1ccccc1N1CCN(C(=O)c2sc3nc4n(c(=O)c3c2C)CCC4)CC1 | -15.3% (inactive) | -21.5 |  | 
4 | CC(C)C(OC(=O)CCC(=O)Nc1nccs1)C(=O)NC1CCCCC1 (stereo not drawn) | 0.168% (inactive) | 7.34 |  | 
5 | O=C(c1ccc(C(F)(F)F)cc1)C1CCCN(Cc2cccn2-c2ncccn2)C1 (stereo not drawn) | 17.2% (inactive) | 20.4 |  | 
6 | CCCCCC/C=N/Nc1nnc(Cc2ccc(OC)c(OC)c2)c(=O)[nH]1 |  |  | inactive | 
7 | CCn1c(SC)nnc1-c1sc2cc(Cl)ccc2c1Cl |  | -4.88 | inactive | 
8 | CCN(CC)C(=O)CSc1nc(C)cc(C)n1 | -0.849% (inactive) | -1.44 |  | 
9 | O=C(CCCN1C(=O)/C(=C/c2ccccc2Cl)SC1=S)NCCCN1CCOCC1 | -10.8% (inactive) | 16.8 |  | 
10 | COc1ccc(CNC(=O)c2ccc(N3CCCC3=O)cc2)cc1 | 25.4% (inactive) | 23.1 |  | 
11 | O=C(COC(=O)c1ccc[nH]c1=O)NC1CCCc2ccccc21 (stereo not drawn) | -20.5% (inactive) | 6.05 |  | 
12 | Cc1nn(C)cc1-c1csc(N)n1 | -5.77% (inactive) | 19 |  | 
13 | O=C1Nc2ccccc2N(O)N1c1cc(-c2ccccc2Cl)no1 |  |  | inactive | 
14 | CC1(C)Cc2c(c(=S)nc(-c3ccccc3)n2CCOCCO)CO1 | 0.774% (inactive) | 4.5 |  | 
15 | OC(CNCc1cccnc1)COc1ccc2ccccc2c1 (stereo not drawn) | -13.2% (inactive) | -3.7 |  | 
16 | Cc1cc(C(=O)NN=C2C3CC4CC(C3)CC2C4)c2ccccc2n1 | -6.2% (inactive) | -7.65 |  | 
17 | Cc1c(N=Cc2cccnc2)c(=O)n(-c2ccccc2)n1C | 1.15% (inactive) | 7.08 |  | 
18 | CCN(CC)S(=O)(=O)c1ccc(C(=O)NCCCN=C2NS(=O)(=O)c3ccccc32)cc1 | 3.19% (inactive) | 17.2 |  | 
19 | CC(=O)c1c(C)nn(C(C)CC(=O)O)c1C (stereo not drawn) | -5.84% (inactive) | -4.59 |  | 

Row | SMILES | lipid storage change, negative = inhibition | cell number change [%] | outcome | Potency
20 | O=C(COC(=O)c1cc(-c2ccccc2)nc2ccccc12)Nc1ccc2c(c1)OCO2 | 17.7% (inactive) | 2.4 |  | 
21 | CCCC(=O)NCCSC | 5.9% (inactive) | -17.4 |  | 
22 | Cc1[nH]n(-c2ccc(Cl)cc2)c(=O)c1N=Nc1cccnc1 |  | 8.32 | inactive | 
23 | c1ccc(N2CC[N+]3(CCCC3)CC2)nc1 | 3.09% (inactive) | 0.943 |  | 
24 | C1=CC2CC1CC2CN1CCN(Cc2ccccc2)CC1 (stereo not drawn) |  |  | inactive | 
25 | CC(C(=O)Nc1ccc2c(c1)OCCO2)N(C)Cc1c(F)cccc1Cl (stereo not drawn) |  |  | inactive | 
26 | CC1=CC(=Nc2c(C)n(C)n(-c3ccccc3)c2=O)C=CC1=O | -9.72% (inactive) | 4.9 |  | 
27 | NC(=O)c1ccsc1NC(=O)COC(=O)COc1ccccc1F | 8.92% (inactive) | -3.04 |  | 
28 | O=C(Nc1cccc2ccccc12)c1cccc(F)c1 |  | -3.54 | inactive | 
29 | CCOC(=O)C(NC(=O)CC)(Nc1ccccc1)C(F)(F)F (stereo not drawn) | -8.39% (inactive) | -9.13 |  | 
30 | CC(C)c1nc2ccccc2n1CCC(=O)O |  | -4.05 |  | 16.4 µM (active)
31 | Cc1ccc(CNC(=O)C2CCN(c3nnc(N4CCCC4=O)s3)CC2)cc1 | -27.3% (inactive) | 24.8 |  | 
32 | O=C(CSc1ccccc1)Nc1cccc(S(=O)(=O)N2CCOCC2)c1 | -7.81% (inactive) | -14.2 |  | 
33 | O=C(NCc1c(Cl)cccc1Cl)c1ccc2nnsc2c1 | 0.193% (inactive) | 12.5 |  | 
34 | CCn1cnc2c(Nc3cc(F)cc(F)c3)nc(C#N)nc21 |  | -24.3 |  | 0.651 µM (active)
35 | O=C(NNC1CC(=O)N(c2ccc(Cl)cc2)C1=O)c1ccccn1 (stereo not drawn) | -2.98% (inactive) | 6.05 |  | 
36 | O=S(=O)(Nc1ccc(N2CCCCC2)cc1)c1ccccc1F | -8.36% (inactive) | -15.7 |  | 
37 | C=CCn1c(C)c(C(C)=O)c(N2CCOCC2)nc1=S |  | -4.96 |  | 23.1 µM (active)
38 | CN(C)c1cccc(C(=O)Nc2nc3ccccc3[nH]2)c1 |  | -3.6 |  | 14.6 µM (active)

Row | SMILES | lipid storage change, negative = inhibition | cell number change [%] | outcome | Potency
39 | O=C(NCC(O)c1ccc2ccccc2c1)c1c(F)cccc1F (stereo not drawn) | 10.9% (inactive) | 4.67 |  | 
40 | NS(=O)(=O)c1ccc(NC(=O)Nc2ccc(Cl)cc2)cc1 | -5.77% (inactive) | -17.6 |  | 
41 | COc1ccc(OC)c(S(=O)(=O)N2CCC(C(=O)N3CCN(Cc4ccccc4)CC3)CC2)c1 |  | -36.9 |  | 8.2 µM (active)
42 | COC(=O)c1c(NC(=O)CSc2nnc(C)c(=O)[nH]2)sc(C)c1C |  | -15.8 | inactive | 
43 | CCOc1ccc(S(=O)(=O)NC2CCCCCC2)cc1 | 6.04% (inactive) | 1.37 |  | 
44 | CCOC(=O)N1CCN(C(=O)CCCn2c(=S)[nH]c3ccsc3c2=O)CC1 | -5.9% (inactive) | -21.6 |  | 
45 | CCOC(=O)C1=C(CS(=O)(=O)c2ccc(Cl)cc2)NC(=O)NC1c1ccc(O)c(OC)c1 (stereo not drawn) | -8.07% (inactive) | 23 |  | 
46 | O=C(Nc1nc(-c2cccs2)cs1)c1ccc([N+](=O)[O-])o1 |  | -9.47 |  | 2.06 µM (active)
47 | O=C(CCN1C(=O)/C(=C/c2cccs2)SC1=S)Nc1cccc(C(=O)O)c1 |  | -17.1 |  | 0.164 µM (active)
48 | Fc1cccc(NC(=S)NC2CCCCCCC2)c1 |  | -22.8 | inactive | 
49 | CC(NC(=O)CN(c1ccc(Br)cc1)S(C)(=O)=O)c1ccccc1 (stereo not drawn) | -4.37% (inactive) | 6.99 |  | 
50 | O=C(CN(C(=O)c1ccc(Cl)cc1)N1C(=O)C2C3C=CC(C3)C2C1=O)c1cccs1 (stereo not drawn) | 5.92% [at 9.22 µM] (inactive) | -8.51 |  | 
51 | COc1ccc(C(=O)Nc2ccc(C(F)(F)F)n(C)c2=O)cc1 | 16.1% (inactive) | 6.54 |  | 
52 | Cc1[nH]n(-c2ccccc2)c(=O)c1N=Nc1ccc(C(N)=O)cc1 |  | 15.5 | inactive | 
53 | COc1cc2[nH]c(=O)n(Cc3ccc(C(=O)N4CCC(N5CCCCC5)CC4)cc3)c(=O)c2cc1OC |  | -3.59 |  | 0.411 µM (active)
54 | O=C(OCCCN=C1NS(=O)(=O)c2ccccc21)C1CC(=O)N(c2ccc(Cl)cc2)C1 (stereo not drawn) |  | -12.2 | inactive | 
55 | O=C1/C(=C\c2cccs2)Sc2ccc3ccccc3c21 |  | -14.8 |  | 16.4 µM (active)
56 | CN(/N=C/c1cc(Cl)ccc1O)C1=NS(=O)(=O)c2ccccc21 |  | 12.6 |  | 3.66 µM (active)
